Only some compounds are listed: those with a hit (about 0.25% of all), similar ones and a draw of the others.
Bim-Bcl-XL = inhibitors of Bim-Bcl-XL binding, primary screen, biochemical, multiplexed, bead flow cytometry, human Bcl-XL; Bcl-2-like protein 1 (Homo sapiens), Q07817; Bim peptide-Bcl-XL binding, fluorescence; inhibition, % at 10 µM; 0.04% of 190,000 active
Target sequence (Q07817 whole entry, looked up): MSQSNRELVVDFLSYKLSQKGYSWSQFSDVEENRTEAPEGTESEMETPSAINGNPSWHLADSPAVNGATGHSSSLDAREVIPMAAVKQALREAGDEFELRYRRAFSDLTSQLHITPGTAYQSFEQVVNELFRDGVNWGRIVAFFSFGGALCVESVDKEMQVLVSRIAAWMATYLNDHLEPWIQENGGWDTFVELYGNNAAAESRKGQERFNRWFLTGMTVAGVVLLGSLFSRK
Bim-Bcl-2 = inhibitors of Bim-Bcl-2 binding, primary screen, biochemical, multiplexed, human Bcl-2 family; AID 950, 2007; Bead-based flow cytometry, Bim peptide-Bcl-2 binding; Apoptosis regulator Bcl-2 (Homo sapiens), P10415; 0.06% of 190,000 active; inhibition, % at 10 µM; in the data active = inhibition above about 40%;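 note: 0% = no compound wells with probe peptide and 100% = reference peptide inhibitor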
Bcl-B Bim block = inhibitors of Bim-Bcl-B binding, primary screen, biochemical, multiplexed, human Bcl-2 family; 0.073% of 190,000 active; bead-based flow cytometry, Bim peptide-Bcl-B binding; Bcl-2-like protein 10 (Homo sapiens), Q9HD36; inhibition, % at 10 µM;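 note: 0% = tracer peptide without compound and 100% = reference inhibitor peptide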
Bim-Bcl-W = inhibitors of Bim binding to Bcl-W, primary screen, biochemical, multiplexed, bead-based flow cytometry. Bim peptide-Bcl-W binding. Bcl-2-like protein 2 (Homo sapiens), Q92843. AID 952, 2007. inhibition, % at 10 µM. 0.02% of 190,000 active;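 note: 0% = bound tracer without compound and 100% = peptide blocker; higher means less fluorescent Bim peptide bound to Bcl-W beads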
Furin inh = human furin inhibitors, primary screen, biochemical, fluorescence intensity; AID 463115, 2010; P09958; 0.061% of 220,000 active; purified furin, fluorogenic substrate cleavage; inhibition, % at 20 µM or 30 µM; in the data active = inhibition above about 25%
Bfl-1 Bim block = inhibitors of Bim binding to Bfl-1, primary screen, biochemical, multiplexed, bead-based flow cytometry | Bim-Bfl-1 binding inhibition | AID 1008, 2008 | inhibition, % at 10 µM | 0.12% of 190,000 active | Bcl-2-related protein A1 (Homo sapiens), Q16548;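 note: 0% = wells without compound plus tracer and 100% = blocker peptide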
Target sequence (Q16548 whole entry, looked up): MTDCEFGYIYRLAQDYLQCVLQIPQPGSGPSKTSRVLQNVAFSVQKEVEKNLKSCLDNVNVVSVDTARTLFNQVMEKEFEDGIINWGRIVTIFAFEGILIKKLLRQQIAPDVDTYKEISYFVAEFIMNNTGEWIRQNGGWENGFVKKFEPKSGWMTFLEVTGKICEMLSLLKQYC
* hit, by the source's call; . = no result shown. Cut-off read from the data, not from the text of the source, unless noted: active = inhibition above about 40%.

SMILES	Bim-Bcl-XL	Bim-Bcl-2	Bcl-B Bim block	Bim-Bcl-W	Furin inh	Bfl-1 Bim block
CCOC(=O)C1(CC/C(C)=N\NC(N)=O)CC(C)(C)OC1=O (stereo not drawn)	18	14	-49	11	-19	44*
Cc1ccc(/C=N/NC(=O)CSc2nnc(-c3ccccc3)n2-c2ccc(Cl)cc2)o1	-2	-1	-42	-3	-14	1
Cc1c(Br)cc(C(=O)N2CCN(CCO)CC2)c(C)c1C	-26	-12	-11	-4	-11	-19
O=C(COC(=O)CCCN=C1NS(=O)(=O)c2ccccc21)NC(=O)NC1CCCC1	105*	97*	105*	72*	-20	36
CC(=O)c1ccc(-c2cc([C@H]3[C@H]4C=CC[C@@H](C)[C@@H]4C(=O)N3Cc3ccccc3)ccc2F)cc1	.	.	.	.	-9	.
COc1ccc(NC(=O)Nc2ncn(Cc3cccc(C(F)(F)F)c3)n2)cc1OC	-4	-4	-3	-4	29*	-2
CCCN=C1N/C(=C\c2ccco2)C(=O)N1c1ccccc1	1	0	-3	0	0	-1
COc1cc(OC)cc(C(=O)N2CCN(Cc3ccccc3Br)CC2)c1	-1	-4	-2	-1	-25	-7
Cc1ccc(C)c(S(=O)(=O)Nc2nc3ccc(S(N)(=O)=O)cc3s2)c1	-1	0	-5	0	-23	4
CCN1C(=O)/C(=C/C=C2\C=CN(CC)c3ccccc32)SC1=S	10	23	-11	21	-15	50*
CCC(CO)[n+]1c(C)cc(/C=C2\Sc3ccccc3N2Cc2ccccc2)cc1C (stereo not drawn)	-1	-2	-32	-4	29*	8
Cc1ccc(NC(=O)C(=O)NCc2ccc(/C=N/NC(=O)c3c(C)nc4ccccn34)o2)cc1	-2	-5	-8	-4	-13	-5
CCN1C(=O)/C(=C2/C=CC=CN2C)SC1=S	-18	-8	-5	0	5	-13
O=C(O)c1cccc(Cn2c(Cl)c(/C=N/NC(=O)c3cc4ccccc4cc3O)sc2=O)c1	.	.	.	.	-13	.
COc1ccc(NC(=O)/C(Cl)=C(/Cl)S(=O)Cc2ccc(Cl)cc2)cn1 (stereo not drawn)	0	7	-11	3	-14	40*
Cc1ccc(NC(=O)C/C(N)=N/OC(=O)c2ccccc2)cc1	2	73*	64*	0	-18	51*
Cc1ccc(-c2cc(-c3ccc(Cl)cc3)c(C#N)c(N)n2)o1	3	1	1	1	-20	24
CN(C)[C@@H]1C(=O)C(C(=O)NCN2CCCC2)=C(O)[C@@]2(O)C(=O)C3=C(O)c4c(O)cccc4[C@@](C)(O)C3CC12 (stereo partly drawn)	10	37	43*	21	-10	19
COc1cc(NC(=O)c2ccccc2)c(OC)cc1Cl	-2	-1	-5	-1	27*	-3
Cc1ccccc1-n1c(SCc2csc(Nc3ccccc3)n2)nnc1-c1cccnc1	-4	-7	-11	-6	-15	-7
CCN(CC)CCN(C(=O)c1ccc(N2C(=O)CCC2=O)cc1)c1nc2cc3c(cc2s1)OCCO3	1	43*	36	4	-14	32
CN(C)S(=O)(=O)c1cccc(C(=O)OCC(=O)c2ccc3c(c2)NC(=O)CO3)c1	8	26	43*	23	-3	20
O=C(/C=C/c1ccco1)N(Cc1ccc(Cl)cc1)C1CCS(=O)(=O)C1 (stereo not drawn)	.	.	.	.	-14	.
Cc1ccccc1-n1c(SCc2cccc(F)c2)nc2[nH]ncc2c1=O	39	25	11	25	-9	44*
CCOC(=O)c1ccc(NC(=O)CNC(=O)c2ccccc2)cc1	-22	-5	-9	0	-3	-12
COc1ccc(-c2nc3ccccc3c(=O)n2CCOc2cccc(C)c2C)cc1	-9	-7	-8	-7	-6	-9
CCCCCCN1C=CC=C/C1=C/C=C(C#N)C#N	-7	-1	-5	-3	30*	0
CCCN1C(=O)/C(=C\C=C2/Sc3ccccc3N2CC)SC1=S	-2	9	-54	-5	-5	5
O=C(Nc1nnc(SCc2ccccn2)s1)C1CC(=O)N(c2ccccc2)C1 (stereo not drawn)	40*	28	35	31	-6	34
